{"source": "PubChem BioAssay AID1345085", "about": "(National Center for Advancing Translational Sciences (NCATS), 2018)", "note": "Inconclusive results are not listed. Activity calls are given as the source filed them. Calls come from the whole dose curve; as a rule, active = well fitted cell-killing curve with a large enough effect; inconclusive = small, poorly fitted or top-dose-only effect, or effect the other way; inactive = no such curve, though single readings can be large or run the other way. Potency is the fitted concentration of half-maximal effect.", "data": [{"test_system": "C33A", "experiment": "Confirmatory qHTS for gynecologic anti-cancer compounds from libraries of approved drugs and bioactive compounds; note: nearly all actives have a fitted effect of over 55% in size", "conditions": "gynecologic cancer cell panel viability, ATPlite luminescence, 48 h; series mostly up to 57.6 µM", "outline": "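ATP-based luminescent viability (ATPlite) after 48 h drug treatment at 37 °C, 5% CO2, across 57.5 uM–0.977 nM in 1:3 steps. Cells seeded at 1,000 per well 16 h beforehand; IC50 values computed, HEK 293T as selectivity control.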", "values": [{"smiles": "O=C(CCCCCCC(=O)Nc1ccccc1)NO", "Potency": "3.43 µM (active)"}, {"smiles": "Cc1ccc(NC(=O)c2ccc(CN3CCN(C)CC3)cc2)cc1Nc1nccc(-c2cccnc2)n1", "Potency": "inactive"}, {"smiles": "CCN1CCN(Cc2ccc(-c3cc4c(NC(C)c5ccccc5)ncnc4[nH]3)cc2)CC1", "note": "(centres undefined)", "Potency": "27.3 µM (active)"}, {"smiles": "O=C(/C=C/c1cccc(S(=O)(=O)Nc2ccccc2)c1)NO", "Potency": "2.98 µM (active)"}, {"smiles": "C=CC(=O)Nc1cc2c(Nc3ccc(F)c(Cl)c3)ncnc2cc1OCCCN1CCOCC1", "Potency": "24.3 µM (active)"}, {"smiles": "Cc1cc(Nc2cc(N3CCN(C)CC3)nc(/C=C/c3ccccc3)n2)n[nH]1", "Potency": "21.7 µM (active)"}, {"smiles": "Oc1cn2c(n1)Nc1ccc(Cl)c(Cl)c1C2", "Potency": "inactive"}, {"smiles": "CC(C)C[C@H](NC(=O)[C@@H](NC(=O)c1cccc(-c2ccccc2)n1)[C@@H](C)O)B(O)O", "Potency": "0.385 µM (active)"}, {"smiles": "O=C(Nc1cn[nH]c1-c1nc2ccc(CN3CCOCC3)cc2[nH]1)NC1CC1", "Potency": "13.7 µM (active)"}, {"smiles": "CC(C)n1nc(-c2cc3cc(O)ccc3[nH]2)c2c(N)ncnc21", "Potency": "3.06 µM (active)"}, {"smiles": "CN1CCN(Cc2ccc(NC(=O)Nc3ccc(Oc4cc(NC(=O)C5CC5)ncn4)cc3)cc2C(F)(F)F)CC1", "Potency": "7.69 µM (active)"}, {"smiles": "Cc1cnc(Nc2ccc(F)cc2Cl)nc1-c1c[nH]c(C(=O)NC(CO)c2cccc(Cl)c2)c1", "note": "(centres undefined)", "Potency": "inactive"}, {"smiles": "CCOc1cc2ncc(C#N)c(Nc3ccc(F)c(Cl)c3)c2cc1NC(=O)/C=C/CN(C)C", "Potency": "8.63 µM (active)"}, {"smiles": "C=CC(=O)Nc1cccc(Oc2nc(Nc3ccc(N4CCN(C)CC4)cc3)ncc2Cl)c1", "Potency": "24.3 µM (active)"}]}]}
